# The entries come from a sample that favours the strongest signals as a whole.
# B1: NKR-PIC (Mus musculus) (protein)
# chain: GTGQKPSREKCCVFIQENLNKTTDCSVNLECPQDWLLHRDKCFHVSQVSNTWEEGQADCGRKGATLLLIQDQEELRFLLDSIKEKYNSFWIGLRFTLPDMNWKWINGTTFNSDVLKITGVTENGSCASILGDKVTPESCASDNRWICQKELNHETPSNDSGT
# Assays:
# Assay in all cases: glycan array binding signal (z-score within array); higher = stronger binding
# Settings in all cases: glycan notation: IUPAC condensed, linker removed
# Fuc(a1-2)Gal(b1-3)GalNAc = molecular target: Fuc(a1-2)Gal(b1-3)GalNAc
# Outline: (§1)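 Arrays were curated from the Consortium for Functional Glycomics database, 3228 in total, and kept only where the protein sequence was available. Binding is expressed as a within-array Z-score. This score was averaged across arrays of the same protein sequence at different concentrations or buffers and across linkers, and negative values can be read as non-binding.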
# Fuc(a1-2)Gal(b1-3)GlcNAc = molecular target: Fuc(a1-2)Gal(b1-3)GlcNAc
# Outline: as §1
# [1] = molecular target: Fuc(a1-2)Gal(b1-3)GlcNAc(b1-2)Man(a1-3)[Fuc(a1-2)Gal(b1-3)GlcNAc(b1-2)Man(a1-6)]Man(b1-4)GlcNAc(b1-4)GlcNAc
# Outline: as §1
# [2] = molecular target: Fuc(a1-2)Gal(b1-3)GlcNAc(b1-3)GalNAc
# Outline: as §1
# [3] = molecular target: Fuc(a1-2)Gal(b1-3)GlcNAc(b1-3)[Neu5Ac(a2-6)Gal(b1-4)GlcNAc(b1-6)]Gal(b1-4)Glc
# Outline: as §1
# [4] = molecular target: Fuc(a1-2)Gal(b1-4)GlcNAc(b1-2)Man
# Outline: as §1
# [5] = molecular target: Fuc(a1-2)Gal(b1-4)GlcNAc6S
# Outline: as §1
# Fuc(a1-2)Gal6S(b1-4)Glc = molecular target: Fuc(a1-2)Gal6S(b1-4)Glc
# Outline: as §1
# [6] = molecular target: Fuc(a1-2)[Gal(a1-3)]Gal(b1-4)GlcNAc(b1-2)Man(a1-3)[Fuc(a1-2)[Gal(a1-3)]Gal(b1-4)GlcNAc(b1-2)Man(a1-6)]Man(b1-4)GlcNAc(b1-4)[Fuc(a1-6)]GlcNAc
# Outline: as §1
# [7] = molecular target: Fuc(a1-2)[GalNAc(a1-3)]Gal(b1-3)GlcNAc(b1-2)Man(a1-3)[Fuc(a1-2)[GalNAc(a1-3)]Gal(b1-3)GlcNAc(b1-2)Man(a1-6)]Man(b1-4)GlcNAc(b1-4)[Fuc(a1-6)]GlcNAc
# Outline: as §1
# [8] = molecular target: Fuc(a1-2)[GalNAc(a1-3)]Gal(b1-3)GlcNAc(b1-6)GalNAc
# Outline: as §1
# [9] = molecular target: Gal(a1-3)Gal(b1-4)GlcNAc(b1-3)GalNAc
# Outline: as §1
# [10] = molecular target: Gal(b1-3)GlcNAc(b1-6)[Gal(b1-3)]GalNAc
# Outline: as §1
# [11] = molecular target: Gal(b1-3)[Fuc(a1-4)]GlcNAc
# Outline: as §1
# [12] = molecular target: Gal(b1-4)GlcNAc(b1-2)Man(a1-3)[Gal(b1-4)GlcNAc(b1-2)Man(a1-6)][Gal(b1-4)GlcNAc(b1-4)]Man(b1-4)GlcNAc(b1-4)[Fuc(a1-6)]GlcNAc
# Outline: as §1
# [13] = molecular target: Gal(b1-4)GlcNAc(b1-2)Man(a1-6)Man(b1-4)GlcNAc(b1-4)GlcNAc
# Outline: as §1
# Gal3S(b1-3)GalNAc = molecular target: Gal3S(b1-3)GalNAc
# Outline: as §1
# [14] = molecular target: Gal3S(b1-3)[Fuc(a1-4)]GlcNAc
# Outline: as §1
# Gal6S(b1-4)Glc = molecular target: Gal6S(b1-4)Glc
# Outline: as §1
# [15] = molecular target: GalNAc(b1-4)GlcNAc(b1-2)Man
# Outline: as §1
# GalNAc(b1-6)GalNAc = molecular target: GalNAc(b1-6)GalNAc
# Outline: as §1
# [16] = molecular target: GalNAc3S(b1-4)[Fuc(a1-3)]GlcNAc
# Outline: as §1
# GalNAc6S(b1-4)GlcNAc = molecular target: GalNAc6S(b1-4)GlcNAc
# Outline: as §1
# [17] = molecular target: GlcNAc(a1-3)Gal(b1-4)GlcNAc
# Outline: as §1
# [18] = molecular target: GlcNAc(a1-4)Gal(b1-3)GlcNAc
# Outline: as §1
# [19] = molecular target: GlcNAc(a1-4)Gal(b1-4)GlcNAc(b1-3)Gal(b1-4)GlcNAc(b1-3)Gal(b1-4)GlcNAc
# Outline: as §1
# [20] = molecular target: GlcNAc(b1-2)Man(a1-3)[GlcNAc(b1-2)Man(a1-6)]Man(b1-4)GlcNAc(b1-4)[Fuc(a1-6)]GlcNAc
# Outline: as §1
# [21] = molecular target: GlcNAc(b1-2)Man(a1-3)[GlcNAc(b1-4)][GlcNAc(b1-2)Man(a1-6)]Man(b1-4)GlcNAc(b1-4)GlcNAc
# Outline: as §1
# [22] = molecular target: GlcNAc(b1-2)Man(a1-3)[GlcNAc(b1-4)][GlcNAc(b1-2)Man(a1-6)]Man(b1-4)GlcNAc(b1-4)[Fuc(a1-6)]GlcNAc
# Outline: as §1
# [23] = molecular target: GlcNAc(b1-4)GlcNAc(b1-4)GlcNAc
# Outline: as §1
# [24] = molecular target: GlcNAc(b1-4)GlcNAc(b1-4)GlcNAc(b1-4)GlcNAc(b1-4)GlcNAc(b1-4)GlcNAc
# Outline: as §1
# [25] = molecular target: Man(a1-2)Man(a1-3)[Man(a1-6)]Man(a1-6)[Man(a1-2)Man(a1-3)]Man(b1-4)GlcNAc(b1-4)GlcNAc
# Outline: as §1
# [26] = molecular target: Man(a1-2)Man(a1-6)[Man(a1-3)]Man(a1-6)[Man(a1-2)Man(a1-2)Man(a1-3)]Man
# Outline: as §1
# MurNAc(b1-4)GlcNAc = molecular target: MurNAc(b1-4)GlcNAc
# Outline: as §1
# Neu5Ac(a2-6)Gal = molecular target: Neu5Ac(a2-6)Gal
# Outline: as §1
# [27] = molecular target: Neu5Ac(a2-6)Gal(b1-4)GlcNAc(b1-2)Man(a1-3)[GlcNAc(b1-2)Man(a1-6)]Man(b1-4)GlcNAc(b1-4)GlcNAc
# Outline: as §1
# [28] = molecular target: Neu5Ac(a2-6)Gal(b1-4)GlcNAc(b1-3)Gal(b1-4)GlcNAc(b1-3)[Neu5Ac(a2-6)Gal(b1-4)GlcNAc(b1-3)Gal(b1-4)GlcNAc(b1-6)]GalNAc
# Outline: as §1
# [29] = molecular target: Neu5Ac(a2-6)GalNAc(b1-4)GlcNAc
# Outline: as §1
# [30] = molecular target: Neu5Ac(a2-6)GlcNAc(b1-4)GlcNAc(b1-4)GlcNAc
# Outline: as §1
# [31] = molecular target: Neu5Gc(a2-3)Gal(b1-4)GlcNAc
# Outline: as §1
binder,measurement,setting,value
B1,glycan array binding signal (z-score),Fuc(a1-2)Gal(b1-3)GalNAc,-0.288
same,glycan array binding signal (z-score),Fuc(a1-2)Gal(b1-3)GlcNAc,-0.281
same,glycan array binding signal (z-score),[1],-0.138
same,glycan array binding signal (z-score),[2],-0.371
same,glycan array binding signal (z-score),[3],-0.362
same,glycan array binding signal (z-score),[4],-0.316
same,glycan array binding signal (z-score),[5],-0.32
same,glycan array binding signal (z-score),Fuc(a1-2)Gal6S(b1-4)Glc,-0.317
same,glycan array binding signal (z-score),[6],-0.335
same,glycan array binding signal (z-score),[7],-0.375
same,glycan array binding signal (z-score),[8],-0.363
same,glycan array binding signal (z-score),[9],-0.361
same,glycan array binding signal (z-score),[10],-0.308
same,glycan array binding signal (z-score),[11],-0.262
same,glycan array binding signal (z-score),[12],-0.225
same,glycan array binding signal (z-score),[13],-0.334
same,glycan array binding signal (z-score),Gal3S(b1-3)GalNAc,-0.25
same,glycan array binding signal (z-score),[14],-0.318
same,glycan array binding signal (z-score),Gal6S(b1-4)Glc,-0.305
same,glycan array binding signal (z-score),[15],5.67
same,glycan array binding signal (z-score),GalNAc(b1-6)GalNAc,0.458
same,glycan array binding signal (z-score),[16],-0.38
same,glycan array binding signal (z-score),GalNAc6S(b1-4)GlcNAc,4.94
same,glycan array binding signal (z-score),[17],3.83
same,glycan array binding signal (z-score),[18],1.3
same,glycan array binding signal (z-score),[19],4.1
same,glycan array binding signal (z-score),[20],-0.287
same,glycan array binding signal (z-score),[21],3.99
same,glycan array binding signal (z-score),[22],3.73
same,glycan array binding signal (z-score),[23],4.83
same,glycan array binding signal (z-score),[24],4.62
same,glycan array binding signal (z-score),[25],-0.325
same,glycan array binding signal (z-score),[26],-0.367
same,glycan array binding signal (z-score),MurNAc(b1-4)GlcNAc,4.79
same,glycan array binding signal (z-score),Neu5Ac(a2-6)Gal,-0.258
same,glycan array binding signal (z-score),[27],-0.338
same,glycan array binding signal (z-score),[28],-0.332
same,glycan array binding signal (z-score),[29],4.03
same,glycan array binding signal (z-score),[30],5.02
same,glycan array binding signal (z-score),[31],-0.264

# Reference: the supplement of paper PMC8728848
